Assay results reported in PubChem BioAssay AID1159580 (chemical genetic matrix, 2015).
The whole screen tested about 5,500 compounds, of which about 2,000 (36%) were called active. Another 18% or so got no clear call; they are omitted. Cut-off read from the data, not from the text of the source: active = normalized growth mostly below about 0.91 (no sharp cut-off); inconclusive = no clear call, values can overlap the other calls; inactive = mostly above about 0.92. This is one part of the list.

Assay: chemical genetic growth profiling, strain panel (AID 1159580);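 note: tested at 20 µM; growth read once vehicle control cultures reached saturation at 30 °C; 1 = growth at the plate median or of vehicle wells; lower values mean less growth of the strain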
Conditions: growth OD
[1] = S. cerevisiae deletion strains, locus YAR019C, strain CDC15, stronger effect = lower value
[2] = S. cerevisiae deletion strains, locus YBL105C, strain PKC1, stronger effect = lower value
[3] = S. cerevisiae deletion strains, locus YBR135W, strain CKS1, stronger effect = lower value
[4] = S. cerevisiae deletion strains, locus YBR136W, strain MEC1, stronger effect = lower value
[5] = S. cerevisiae deletion strains, locus YBR160W, strain CDC28, stronger effect = lower value
[6] = S. cerevisiae deletion strains, locus YDL017W, strain CDC7, stronger effect = lower value
[7] = S. cerevisiae deletion strains, locus YDL028C, strain MPS1, stronger effect = lower value
[8] = S. cerevisiae deletion strains, locus YDL101C, strain DUN1, stronger effect = lower value
[9] = S. cerevisiae deletion strains, locus YDL108W, strain KIN28, stronger effect = lower value
[10] = S. cerevisiae deletion strains, locus YDL132W, strain cdc53, stronger effect = lower value
[11] = S. cerevisiae deletion strains, locus YDL214C, strain PRR2, stronger effect = lower value
[12] = S. cerevisiae deletion strains, locus YDR052C, strain DBF4, stronger effect = lower value
[13] = S. cerevisiae deletion strains, locus YDR054C, strain cdc34, stronger effect = lower value
[14] = S. cerevisiae deletion strains, locus YDR226W, strain ADK1, stronger effect = lower value
[15] = S. cerevisiae deletion strains, locus YDR477W, strain SNF1, stronger effect = lower value
[16] = S. cerevisiae deletion strains, locus YER123W, strain YCK3, stronger effect = lower value
[17] = S. cerevisiae deletion strains, locus YER133W, strain GLC7, stronger effect = lower value
[18] = S. cerevisiae deletion strains, locus YFL009W, strain cdc4, stronger effect = lower value
[19] = S. cerevisiae deletion strains, locus YFL029C, strain CAK1, stronger effect = lower value
[20] = S. cerevisiae deletion strains, locus YFR003C, strain YPI1, stronger effect = lower value
[21] = S. cerevisiae deletion strains, locus YFR019W, strain FAB1, stronger effect = lower value
[22] = S. cerevisiae deletion strains, locus YFR028C, strain CDC14, stronger effect = lower value
[23] = S. cerevisiae deletion strains, locus YGR040W, strain KSS1, stronger effect = lower value
[24] = S. cerevisiae deletion strains, locus YGR052W, strain FMP48, stronger effect = lower value
[25] = S. cerevisiae deletion strains, locus YGR092W, strain DBF2, stronger effect = lower value
[26] = S. cerevisiae deletion strains, locus YHR030C, strain SLT2, stronger effect = lower value
[27] = S. cerevisiae deletion strains, locus YHR079C, strain IRE1, stronger effect = lower value
[28] = S. cerevisiae deletion strains, locus YHR082C, strain KSP1, stronger effect = lower value
[29] = S. cerevisiae deletion strains, locus YHR205W, strain SCH9, stronger effect = lower value
[30] = S. cerevisiae deletion strains, locus YIL147C, strain SLN1, stronger effect = lower value
[31] = S. cerevisiae deletion strains, locus YJL095W, strain BCK1, stronger effect = lower value
[32] = S. cerevisiae deletion strains, locus YJL128C, strain PBS2, stronger effect = lower value
[33] = S. cerevisiae deletion strains, locus YJL157C, strain FAR1, stronger effect = lower value
[34] = S. cerevisiae deletion strains, locus YJR016C, strain ILV3, stronger effect = lower value
[35] = S. cerevisiae deletion strains, locus YJR066W, strain TOR1 (second series), stronger effect = lower value
[36] = S. cerevisiae deletion strains, locus YJR066W, strain TOR1, stronger effect = lower value
[37] = S. cerevisiae deletion strains, locus YKL048C, strain ELM1, stronger effect = lower value
[38] = S. cerevisiae deletion strains, locus YKL067W, strain YNK1, stronger effect = lower value
[39] = S. cerevisiae deletion strains, locus YKL101W, strain HSL1, stronger effect = lower value
[40] = S. cerevisiae deletion strains, locus YKL193C, strain SDS22, stronger effect = lower value
[41] = S. cerevisiae deletion strains, locus YKL203C, strain TOR2, stronger effect = lower value
[42] = S. cerevisiae deletion strains, locus YLR113W, strain HOG1, stronger effect = lower value
[43] = S. cerevisiae deletion strains, locus YLR133W, strain CKI1, stronger effect = lower value
[44] = S. cerevisiae deletion strains, locus YLR403W, strain SFP1, stronger effect = lower value
[45] = S. cerevisiae deletion strains, locus YML070W, strain DAK1, stronger effect = lower value
[46] = S. cerevisiae deletion strains, locus YMR001C, strain CDC5, stronger effect = lower value
[47] = S. cerevisiae deletion strains, locus YMR205C, strain PFK2 (second series), stronger effect = lower value
[48] = S. cerevisiae deletion strains, locus YMR277W, strain FCP1, stronger effect = lower value
[49] = S. cerevisiae deletion strains, locus YNL006W, strain LST8, stronger effect = lower value
[50] = S. cerevisiae deletion strains, locus YNL020C, strain ARK1, stronger effect = lower value
[51] = S. cerevisiae deletion strains, locus YNL161W, strain CBK1, stronger effect = lower value
[52] = S. cerevisiae deletion strains, locus YNL183C, strain NPR1, stronger effect = lower value
[53] = S. cerevisiae deletion strains, locus YNL207W, strain RIO2, stronger effect = lower value
[54] = S. cerevisiae deletion strains, locus YNL222W, strain SSU72, stronger effect = lower value
[55] = S. cerevisiae deletion strains, locus YNL307C, strain MCK1 (second series), stronger effect = lower value
[56] = S. cerevisiae deletion strains, locus YOL078W, strain AVO1, stronger effect = lower value
[57] = S. cerevisiae deletion strains, locus YOL136C, strain PFK27, stronger effect = lower value
[58] = S. cerevisiae deletion strains, locus YOR061W, strain CKA2, stronger effect = lower value
[59] = S. cerevisiae deletion strains, locus YOR119C, strain RIO1, stronger effect = lower value
[60] = S. cerevisiae deletion strains, locus YOR231W, strain MKK1, stronger effect = lower value
[61] = S. cerevisiae deletion strains, locus YOR329C, strain SCD5, stronger effect = lower value
[62] = S. cerevisiae deletion strains, locus YPL031C, strain PHO85, stronger effect = lower value
[63] = S. cerevisiae deletion strains, locus YPL153C, strain RAD53, stronger effect = lower value
[64] = S. cerevisiae deletion strains, locus YPL204W, strain HRR25, stronger effect = lower value
[65] = S. cerevisiae deletion strains, locus YPL209C, strain IPL1, stronger effect = lower value
[66] = S. cerevisiae deletion strains, locus YPL256C, strain CLN2, stronger effect = lower value
[67] = S. cerevisiae deletion strains, locus YPR025C, strain CCL1, stronger effect = lower value
[68] = S. cerevisiae deletion strains, locus YPR106W, strain ISR1, stronger effect = lower value
[69] = S. cerevisiae deletion strains, locus YPR111W, strain DBF20, stronger effect = lower value
[70] = S. cerevisiae deletion strains, strain NNK1, stronger effect = lower value
[71] = S. cerevisiae deletion strains, strain TSCII, stronger effect = lower value
[72] = S. cerevisiae deletion strains, locus YAL013W, strain DEP1, stronger effect = lower value
[73] = S. cerevisiae deletion strains, locus YBR229C, strain ROT2, stronger effect = lower value
[74] = S. cerevisiae deletion strains, locus YDL134C, strain PPH21, stronger effect = lower value
[75] = S. cerevisiae deletion strains, locus YDR150W, strain NUM1, stronger effect = lower value
[76] = S. cerevisiae deletion strains, locus YEL061C, strain CIN8, stronger effect = lower value
[77] = S. cerevisiae deletion strains, locus YGR078C, strain PAC10, stronger effect = lower value
[78] = S. cerevisiae deletion strains, locus YHR087W, strain rtc3, stronger effect = lower value
[79] = S. cerevisiae deletion strains, locus YJR043C, strain POL32, stronger effect = lower value
[80] = S. cerevisiae deletion strains, locus YJR075W, strain HOC1, stronger effect = lower value
[81] = S. cerevisiae deletion strains, locus YLR039C, strain RIC1, stronger effect = lower value
[82] = S. cerevisiae deletion strains, locus YLR058C, strain SHM2 (second series), stronger effect = lower value
[83] = S. cerevisiae deletion strains, locus YLR085C, strain ARP6, stronger effect = lower value
[84] = S. cerevisiae deletion strains, locus YLR262C, strain YPT6, stronger effect = lower value
[85] = S. cerevisiae deletion strains, locus YML094W, strain GIM5, stronger effect = lower value
[86] = S. cerevisiae deletion strains, locus YMR219W, strain ESC1, stronger effect = lower value
[87] = S. cerevisiae deletion strains, locus YMR263W, strain SAP30, stronger effect = lower value
[88] = S. cerevisiae deletion strains, locus YMR307W, strain GAS1, stronger effect = lower value
[89] = S. cerevisiae deletion strains, locus YNL153C, strain GIM3, stronger effect = lower value
[90] = S. cerevisiae deletion strains, locus YNL298W, strain CLA4 (second series), stronger effect = lower value
[91] = S. cerevisiae deletion strains, locus YNL322C, strain KRE1, stronger effect = lower value
[92] = S. cerevisiae deletion strains, locus YNR030W, strain Alg12, stronger effect = lower value
[93] = S. cerevisiae deletion strains, locus YPL055C, strain LGE1, stronger effect = lower value
[94] = S. cerevisiae deletion strains, locus YPL241C, strain CIN2, stronger effect = lower value
[95] = S. cerevisiae deletion strains, locus YPR135W, strain CTF4, stronger effect = lower value

Measured: normalized growth

Cc1ccc(OCc2n[nH]c(=S)n2Cc2ccccc2)c2c1CCC2
active: [16] 0.609 | [21] 0.68 | [26] 0.283 | [28] 0.53 | [37] 0.782 | [39] 0.722 | [42] 0.698 | [55] 0.621 | [63] 0.609 | [66] 0.655
inactive: [1] 0.987 | [2] 0.988 | [3] 0.982 | [4] 0.98 | [5] 0.985 | [6] 0.987 | [7] 0.975 | [8] 0.994 | [9] 0.973 | [10] 0.99 | [11] 0.823 | [12] 0.995 | [13] 0.988 | [14] 0.988 | [15] 0.817 | [17] 0.841 | [18] 0.984 | [19] 0.992 | [20] 0.985 | [22] 0.984 | [23] 0.801 | [24] 0.647 | [25] 0.495 | [27] 0.619 | [29] 0.908 | [30] 0.967 | [31] 0.656 | [32] 0.955 | [33] 0.803 | [34] 0.986 | [35] 0.797 | [36] 0.73 | [38] 0.838 | [40] 0.988 | [41] 0.829 | [43] 0.793 | [44] 0.84 | [45] 0.752 | [46] 0.984 | [47] 0.847 | [48] 0.986 | [49] 0.998 | [50] 0.713 | [51] 0.99 | [52] 0.628 | [53] 0.988 | [54] 0.986 | [56] 0.985 | [57] 0.785 | [58] 0.751 | [59] 0.883 | [60] 0.677 | [61] 0.988 | [62] 0.746 | [64] 0.723 | [65] 0.984 | [67] 0.989 | [68] 0.992 | [69] 0.99 | [70] 1 | [71] 0.991

Cc1ccc(OCc2nnc(SCC(=O)c3ccc(F)cc3)n2-c2ccccc2)c2c1CCC2
inactive: [72] 0.982 | [73] 0.987 | [8] 0.961 | [74] 0.982 | [75] 0.972 | [76] 0.982 | [77] 0.966 | S. cerevisiae deletion strains, locus YGR229C, strain SMI1, stronger effect = lower value 0.984 | [26] 0.964 | [78] 0.957 | S. cerevisiae deletion strains, locus YJL187C, strain SWE1, stronger effect = lower value 0.983 | [79] 0.969 | [80] 0.986 | [81] 0.968 | [82] 0.978 | [83] 0.957 | [84] 0.961 | [85] 0.947 | [86] 0.99 | [87] 0.982 | [88] 1.01 | S. cerevisiae deletion strains, locus YNL128W, strain TEP1, stronger effect = lower value 0.992 | [89] 0.989 | [90] 0.972 | [91] 0.993 | [92] 0.98 | S. cerevisiae deletion strains, locus YOL006C, strain TOP1, stronger effect = lower value 0.963 | [93] 0.956 | [94] 1.04 | [95] 0.867 | S. cerevisiae strains, strain wild type, stronger effect = lower value 0.971

C=CCn1c(COc2c(Br)cc(C)c3c2CCC3)n[nH]c1=S
active: [76] 0.896 | [26] 0.544 | [81] 0.491 | [83] 0.558 | [84] 0.571 | [85] 0.841 | [87] 0.846 | [88] 0.324 | [90] 0.764 | [92] 0.874 | [94] 0.847 | [95] 0.612
inactive: [72] 0.968 | [73] 0.977 | S. cerevisiae deletion strains, locus YCL061C, strain MRC1, stronger effect = lower value 0.969 | [8] 0.975 | [74] 0.965 | [75] 0.857 | [77] 0.978 | [78] 1.01 | [79] 0.98 | [80] 0.992 | [82] 0.991 | [86] 0.988 | [89] 0.975 | [91] 0.991 | [93] 1.08

CSc1nnc(COc2ccc(C)c3c2CCC3)n1-c1ccccc1
inactive: [1] 0.982 | [2] 0.98 | [3] 0.986 | [4] 0.984 | [5] 0.984 | [6] 0.991 | [7] 0.991 | [8] 0.974 | [9] 0.992 | [10] 0.98 | [11] 0.96 | [12] 0.98 | [13] 0.976 | [14] 0.977 | [15] 0.972 | [16] 0.96 | [17] 0.941 | [18] 0.974 | [19] 0.981 | [20] 0.979 | [21] 0.978 | [22] 0.978 | [23] 0.962 | [24] 1.05 | [25] 0.948 | [26] 1.1 | [27] 1.05 | [28] 1.02 | [29] 0.972 | [30] 0.987 | [31] 1.03 | [32] 0.931 | [33] 0.968 | [34] 0.988 | [35] 0.934 | [36] 1.07 | [37] 0.964 | [38] 0.966 | [39] 0.964 | [40] 0.98 | [41] 1.04 | [42] 0.924 | [43] 0.979 | [44] 0.968 | [45] 0.966 | [46] 0.98 | [47] 0.974 | [48] 0.98 | [49] 0.98 | [50] 0.976 | [51] 0.982 | [52] 1.05 | [53] 0.979 | [54] 0.985 | [55] 0.968 | [56] 0.987 | [57] 0.963 | [58] 0.959 | [59] 0.992 | [60] 1.02 | [61] 0.987 | [62] 0.961 | [63] 0.959 | [64] 0.967 | [65] 0.983 | [66] 0.995 | [67] 0.984 | [68] 0.98 | [69] 0.97 | [70] 0.975 | [71] 0.974
